PubChem BioAssay AID1159580 (chemical genetic matrix, 2015)
Screen size: about 5,500 compounds; about 2,000 (36%) were called active. Roughly 18% stayed inconclusive and do not appear here. Cut-off read from the data, not from the text of the source: active = normalized growth mostly below about 0.91 (no sharp cut-off); inconclusive = no clear call, values can overlap the other calls; inactive = mostly above about 0.92. This is one part of the list.

Experiment: chemical genetic growth profiling, strain panel (AID 1159580);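 note: tested at 20 µM; growth read once vehicle control cultures reached saturation at 30 °C; 1 = growth at the plate median or of vehicle wells; lower values mean less growth of the strain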
Conditions: growth OD

Measured: normalized growth

NCC1CCC(C(=O)O)CC1 (stereo not drawn)
inactive: S. cerevisiae deletion strains, locus YKL009W, strain mrt4, stronger effect = lower value 0.97 | S. cerevisiae deletion strains, locus YKL068W, stronger effect = lower value 0.984 | S. cerevisiae deletion strains, locus YKL085W, strain MDH1 (second series), stronger effect = lower value 0.985 | S. cerevisiae deletion strains, locus YKL085W, strain MDH1, stronger effect = lower value 0.985 | S. cerevisiae deletion strains, locus YKL160W, strain elf1, stronger effect = lower value 0.997 | S. cerevisiae deletion strains, locus YKL190W, strain CNB1, stronger effect = lower value 0.995 | S. cerevisiae deletion strains, locus YKR001C, strain vps1, stronger effect = lower value 1.01 | S. cerevisiae deletion strains, locus YKR026C, strain gcn3, stronger effect = lower value 0.993 | S. cerevisiae deletion strains, locus YKR091W, strain srl3, stronger effect = lower value 0.997 | S. cerevisiae deletion strains, locus YLL001W, strain dnm1, stronger effect = lower value 0.998 | S. cerevisiae deletion strains, locus YLL026W, stronger effect = lower value 0.996 | S. cerevisiae deletion strains, locus YLL041C, strain sdh2, stronger effect = lower value 0.996 | S. cerevisiae deletion strains, locus YLR027C, strain aat2, stronger effect = lower value 0.989 | S. cerevisiae deletion strains, locus YLR039C, strain RIC1, stronger effect = lower value 0.975 | S. cerevisiae deletion strains, locus YLR058C, strain SHM2, stronger effect = lower value 1 | S. cerevisiae deletion strains, locus YLR102C, strain apc9, stronger effect = lower value 0.989 | S. cerevisiae deletion strains, locus YLR113W, strain HOG1, stronger effect = lower value 1 | S. cerevisiae deletion strains, locus YLR221C, strain rsa3, stronger effect = lower value 0.984 | S. cerevisiae deletion strains, locus YLR258W, strain gsy2, stronger effect = lower value 0.999 | S. cerevisiae deletion strains, locus YLR262C, strain YPT6 (second series), stronger effect = lower value 0.984 | S. cerevisiae deletion strains, locus YLR262C, strain YPT6, stronger effect = lower value 0.953 | S. cerevisiae deletion strains, locus YLR268W, strain sec22, stronger effect = lower value 0.991 | S. cerevisiae deletion strains, locus YLR320W, strain mms22, stronger effect = lower value 0.992 | S. cerevisiae deletion strains, locus YLR330W, strain CHS5, stronger effect = lower value 0.991 | S. cerevisiae deletion strains, locus YLR342W, strain FKS1 (second series), stronger effect = lower value 0.986 | S. cerevisiae deletion strains, locus YLR342W, strain FKS1, stronger effect = lower value 0.998 | S. cerevisiae deletion strains, locus YLR357W, strain rsc2, stronger effect = lower value 0.996 | S. cerevisiae deletion strains, locus YLR370C, strain arc18, stronger effect = lower value 0.996 | S. cerevisiae deletion strains, locus YLR371W, strain rom2, stronger effect = lower value 1 | S. cerevisiae deletion strains, locus YLR384C, strain iki3, stronger effect = lower value 0.999 | S. cerevisiae deletion strains, locus YLR418C, strain cdc73, stronger effect = lower value 0.97 | S. cerevisiae deletion strains, locus YML016C, strain PPZ1, stronger effect = lower value 0.999 | S. cerevisiae deletion strains, locus YML032C, strain rad52, stronger effect = lower value 1.01 | S. cerevisiae deletion strains, locus YML120C, strain ndi1, stronger effect = lower value 0.974 | S. cerevisiae deletion strains, locus YML124C, strain tub3, stronger effect = lower value 0.998 | S. cerevisiae deletion strains, locus YMR058W, strain fet3, stronger effect = lower value 0.988 | S. cerevisiae deletion strains, locus YMR078C, strain ctf18, stronger effect = lower value 0.98 | S. cerevisiae deletion strains, locus YMR125W, strain sto1, stronger effect = lower value 0.999 | S. cerevisiae deletion strains, locus YMR129W, stronger effect = lower value 0.999 | S. cerevisiae deletion strains, locus YMR205C, strain PFK2, stronger effect = lower value 0.989 | S. cerevisiae deletion strains, locus YMR223W, strain ubp8, stronger effect = lower value 0.987 | S. cerevisiae deletion strains, locus YMR231W, strain pep5, stronger effect = lower value 0.999 | S. cerevisiae deletion strains, locus YMR307W, strain GAS1, stronger effect = lower value 1.01 | S. cerevisiae deletion strains, locus YNL067W, strain RPL9B, stronger effect = lower value 1.03 | S. cerevisiae deletion strains, locus YNL071W, strain lat1, stronger effect = lower value 0.989 | S. cerevisiae deletion strains, locus YNL153C, strain GIM3, stronger effect = lower value 1.06 | S. cerevisiae deletion strains, locus YNL183C, strain NPR1, stronger effect = lower value 0.946 | S. cerevisiae deletion strains, locus YNL209W, strain ssb2, stronger effect = lower value 1.02 | S. cerevisiae deletion strains, locus YNL233W, strain BNI4, stronger effect = lower value 1.03 | S. cerevisiae deletion strains, locus YNL248C, strain rpa49, stronger effect = lower value 0.988 | S. cerevisiae deletion strains, locus YNL250W, strain rad50, stronger effect = lower value 0.979 | S. cerevisiae deletion strains, locus YNL271C, strain bni1, stronger effect = lower value 0.978 | S. cerevisiae deletion strains, locus YNL298W, strain CLA4, stronger effect = lower value 0.987 | S. cerevisiae deletion strains, locus YNL307C, strain MCK1, stronger effect = lower value 0.999 | S. cerevisiae deletion strains, locus YNL322C, strain KRE1 (second series), stronger effect = lower value 0.992 | S. cerevisiae deletion strains, locus YNL322C, strain KRE1, stronger effect = lower value 0.991 | S. cerevisiae deletion strains, locus YNR049C, strain mso1, stronger effect = lower value 0.991 | S. cerevisiae deletion strains, locus YNR052C, strain pop2, stronger effect = lower value 0.985 | S. cerevisiae deletion strains, locus YOL006C, strain TOP1, stronger effect = lower value 1.1 | S. cerevisiae deletion strains, locus YOL012C, strain htz1 0.934 | S. cerevisiae deletion strains, locus YOL147C, strain pex11, stronger effect = lower value 0.99 | S. cerevisiae deletion strains, locus YOR001W, strain rrp6, stronger effect = lower value 0.998 | S. cerevisiae deletion strains, locus YOR061W, strain CKA2, stronger effect = lower value 1 | S. cerevisiae deletion strains, locus YOR069W, strain VPS5, stronger effect = lower value 0.986 | S. cerevisiae deletion strains, locus YOR070C, strain gyp1, stronger effect = lower value 0.993 | S. cerevisiae deletion strains, locus YOR080W, strain dia2, stronger effect = lower value 0.987 | S. cerevisiae deletion strains, locus YOR083W, strain WHI5, stronger effect = lower value 1 | S. cerevisiae deletion strains, locus YOR106W, strain vam3, stronger effect = lower value 1.01 | S. cerevisiae deletion strains, locus YOR136W, strain idh2, stronger effect = lower value 0.991 | S. cerevisiae deletion strains, locus YOR144C, strain elg1, stronger effect = lower value 1 | S. cerevisiae deletion strains, locus YOR184W, strain ser1, stronger effect = lower value 0.981 | S. cerevisiae deletion strains, locus YOR231W, strain MKK1, stronger effect = lower value 1.05 | S. cerevisiae deletion strains, locus YOR265W, strain rbl2, stronger effect = lower value 0.994 | S. cerevisiae deletion strains, locus YOR270C, strain vph1, stronger effect = lower value 0.987 | S. cerevisiae deletion strains, locus YOR290C, strain snf2, stronger effect = lower value 1.01 | S. cerevisiae deletion strains, locus YOR316C, strain cot1, stronger effect = lower value 0.992 | S. cerevisiae deletion strains, locus YPL051W, strain arl3, stronger effect = lower value 0.993 | S. cerevisiae deletion strains, locus YPL078C, strain atp4, stronger effect = lower value 0.993 | S. cerevisiae deletion strains, locus YPL106C, strain sse1, stronger effect = lower value 0.967 | S. cerevisiae deletion strains, locus YPL240C, strain hsp82, stronger effect = lower value 0.989 | S. cerevisiae deletion strains, locus YPL241C, strain CIN2, stronger effect = lower value 0.996 | S. cerevisiae deletion strains, locus YPL256C, strain CLN2, stronger effect = lower value 1.02 | S. cerevisiae deletion strains, locus YPR119W, strain clb2, stronger effect = lower value 0.994 | S. cerevisiae deletion strains, locus YPR141C, strain kar3, stronger effect = lower value 0.998 | S. cerevisiae deletion strains, locus YPR163C, strain tif3, stronger effect = lower value 0.992 | S. cerevisiae deletion strains, locus YPR167C, strain met16, stronger effect = lower value 0.989 | S. cerevisiae deletion strains, strain wtn01, stronger effect = lower value 0.979 | S. cerevisiae strains, strain wild type, stronger effect = lower value 0.995
